Laboratory results: the supplement of paper PMC6555819

What follows are sequences tested on VDR:RXRa (NR concentration 270 nM, RXRa partner concentration 90 nM) (assay: PBM binding z-score (relative to random genomic background probes); higher = stronger binding; sequences stand for … in GC…GCGATTGACAGCGTAGAATGAAGG).
Method: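 Protein-binding microarray (Agilent 4x180K custom design, double-stranded 60-nt probes: 5' GC cap, 34-nt variable region, 24-nt constant primer region; full probe sequence given). Purified or IVT nuclear receptor:RXRα heterodimers (3:1 NR:RXRα, mostly 270:90 nM) or homodimers were incubated for 1 h in PBS with 2% milk and no ligand, then detected with Alexa488 antibodies. Fluorescence from o1-orientation probes (~5 replicates averaged) was converted to z-scores against 500 random hg19 background probes. Variable regions are seed direct-repeat (DR0–DR5) sites, all their single-nucleotide variants and half-site ablations.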

Sequence	PBM binding z-score
CCTACTGGTCCAAAAAGGTCATTGATGCCGATAA	4.99
CCTACTGGGCCATTCAGAGTTCATTGATCATATG	3.5
CAAACTAGGTAAAGGTCAAAGTCGGTTTGTGCCA	5.38
CCGACTGGGGCAGAAAGTTTACCATACCATCCGG	0.484
TCATATAGGTAAAAGGCGAAAGTCGGTGTGGTAA	0.679
TCTATTAGGTGATTAGGGCAACCGAAACAGCGGA	0.268
ATCTCTAGTTAAGACTCAGTTCAGTGAAGAACGC	1.2
ATCGAAAGGTCGTGAGATGAGTATACAGAAAGGC	3.09
TAGCCTAGGTCAGATAGGGCCAGTATACGCTATA	1.11
GCTATTAGTTGAAATGGCAACCGAATGATTCTCG	-0.304
AGAATGAGGTTAAGATCAGGGATACAGAATACAT	1.47
GCTCGGAGGACTAGGTCAGAGCTTTGTCCGTAGA	-0.562
TCATATAGGTAATACAGTTGAAAGTCGGCATCTA	1.63
CGAACTAGGACAGAACAGGACAGTGAAGGATGAT	-0.358
TCTATTAGTTGAAGGGGAACCGACGAGTCCGTTT	1.13
CTCGAAAGGTCGTGCGCAGGTGAGTATACCAAAC	3.64
ATCGAAAGGTCGAGGTGAGCATAGAGAAAGGGAA	2.36
TTACCAAGGTGAAGCTCGTTGATCCCTCTGTAGA	-0.103
ATAGAAAGGTCGTGAGGTGAGTATACAGAAAGGC	3.63
TAGCCTAGGTCAGATCGGGCCAGTATACGCTATA	0.518

Sequence	PBM binding z-score
TCTTGTAGATCAAAGGTGAAGAAAGCCGAAGCCT	0.74
TAGCCTAGGTCATGCGCGCCAGTATAGTGTCGGC	2.05
CCTACTGGGCCAAAAAGGTCCTTGATGCCGATAA	-0.189
GCTAGCAGGCCATTTAGGTCACTCAATGACGGGC	0.996
GCTAGTTGGTCAGTAAAAGATCACACACCGGTCG	-0.204
CCTACTGGCCCATCAGGTCATTGATATCAACGTT	1.78
CAAACTAGGTCAAAGGGCAAAGTCGAGCCAACCA	3.83
ACAGACAAGTGATGAAGGTAACTCAGGCTATCAT	-0.0224
TGAATGAGGTTATTAGATCAGGGAACGTTGCAAA	0.99
CTTTACGGGTCACGAGGTTATAGCACGACGAGCG	5.31
TAGCCTAGGTCTTGCGGGCCAGTATAGTGTCGGC	-0.977
CAAACTAGGTCACAGAGATCAAAGTCCGTGCGTA	4.39
TCTAGTTGGTGAAAGGTCACACACTCGAAATGCG	4.89
CCTAGTTGGACAAGGTCACACACGCTATAGGTAC	4.08
ACAGACAGGTGGGTGAAGGTAACTCAGCTGGACG	-0.163
ATATGTAGGTTTTCGGGTCATTCAGTTTGCGCAT	5.07
GTACCAAGGTAAATAGGTCGTTGATGAGTAGGCG	0.336
CCTACTGTGCCAAAAAGGTCATTGATGCCGATAA	4.92
TCTTGTAGATCATAGGTTAAGAAAGCCGAAGCCT	0.86
ATCGAAAGGTCGAGAGGTGAGTATACAGAAAGGC	2.73
